Source: PubChem (National Center for Advancing Translational Sciences (NCATS))
The list is not random: actives were taken first. Their share in the collection is about 8.1%.
MCF10A rerep = induces DNA re-replication in MCF 10a normal breast cells; MCF 10A DNA re-replication, Hoechst nuclear intensity, 48 h; Potency, µM (top dose mostly 46.1 µM), actives largely listed as activators; 350,000 tested, 2.9% active; AID 624296; also: nearly all actives have a fitted effect of over 50% in size
KB-V1 MDR tox = KB-V1 MDR subline cytotoxicity; KB-V1 MDR cells viability, CellTiter-Glo, 72 h; Potency, µM (series often up to 46.1 µM), most hits filed as cytotoxic; 400,000 tested, 3.4% active; AID 1347076; also: nearly all actives have a fitted effect of over 60% in size
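Compound-treated KB-V1 multidrug-resistant cells, 72 h, 37 degrees C; viability by CellTiter-Glo. Fitted qHTS curves give the values.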
KB-3-1 tox = KB-3-1 parental cell cytotoxicity | 400,000 tested, 1.4% active | Potency, µM (doses to about 46.1 µM), usual class: cytotoxic | AID 1347075 | KB-3-1 viability, CellTiter-Glo ATP luminescence, 72 h; also: nearly all actives have a fitted effect of over 60% in size
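Cells are dispensed, compounds pinned in, plates held at 37 °C for 72 h, then CellTiter-Glo is added and luminescence read after 10 minutes. Cell line: parental KB-3-1 in phenol-red-free DMEM, 10% FBS.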
SW480 rereplic = DNA re-replication induction in SW480 cells; 340,000 tested, 1.8% active; Potency, µM (titrated, usually from 46.1 µM), most hits filed as activators; SW480 DNA re-replication, Hoechst DNA content imaging, 48 h; also: nearly all actives have a fitted effect of over 55% in size
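Image-based DNA-content assay: after two days of treatment, nuclei were labelled with the DNA dye Hoechst and imaged, and hits were compounds raising the count of nuclei showing high fluorescence intensity.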
ELG1 DNA repair = ELG1-dependent DNA repair inhibition. Potency, µM (doses to about 46.1 µM), most hits filed as inhibitors. HEK293T ELG1-luciferase reporter, luminescence, 16 h; DNA damage induced by 5-fluorouridine. 330,000 tested, 2.3% active; also: nearly all actives have a fitted effect of over 55% in size
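HEK293T cells expressing luciferase-tagged ELG1 (2,000/well) received 5-Fluorouridine plus compound or DMSO for 16 hr at 37 °C. Luciferase was read by ONE-Glo luminescence after 30 min at room temperature.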
Each line names hits and unclear results; the compound was inactive in the other large screens. Calls follow the shape of the dose curve; as a rule, active = well fitted curve in the direction sought with a large enough effect; inconclusive = small, poorly fitted or top-dose-only effect, or another doubt; inactive = no such curve, though single readings can be large; an effect the other way counts as inactive or inconclusive.

Nc1ccc(Oc2ccc3c(c2)C(=O)NC3=O)cc1	none
NNc1nc(-c2ccccc2Cl)nc2sc3c(c12)CCCC3	KB-V1 MDR tox 4.6µM, KB-3-1 tox inconclusive, SW480 rereplic inconclusive, ELG1 DNA repair inconclusive
CC1(C#N)c2ccccc2C(Br)=CN1C(=O)c1ccccc1 (centres undefined)	MCF10A rerep inconclusive, KB-V1 MDR tox inconclusive, KB-3-1 tox inconclusive, SW480 rereplic inconclusive
Cc1ccc(Nc2nc(=O)c3cccnc3s2)cc1	MCF10A rerep 16.4µM, SW480 rereplic 9.2µM, ELG1 DNA repair inconclusive
CCOC(=O)N1CCN(C(=O)/C(=C/c2cccc3ccccc23)NC(=O)c2ccc(OC)c(OC)c2)CC1	KB-V1 MDR tox 4.61µM, ELG1 DNA repair inconclusive
CN(C)S(=O)(=O)c1ccc(C(=O)Nc2ccn(C)n2)cc1	ELG1 DNA repair inconclusive
COCCCNC(=O)c1ccc2c(c1)N=C(C)c1c(C)ccc(C)c1S2	KB-V1 MDR tox 0.052µM, KB-3-1 tox 0.016µM (no result: MCF10A rerep, SW480 rereplic, ELG1 DNA repair)
COC1(OC)C(=N/O)/C(=N\O)CCC1O (centres undefined)	MCF10A rerep 16µM
N#CC(C#N)=NNc1ccc(S(=O)(=O)N2CCCCC2)cc1	MCF10A rerep 26µM, ELG1 DNA repair inconclusive
O=C(COC(=O)/C=C/c1ccc(Cl)cc1)NC1CCCC1	KB-V1 MDR tox inconclusive
COc1ccc(C2COC(=O)C2=N)c(NC(=O)c2ccc(Cl)cc2)c1 (centres undefined)	none
O=C(CCS(=O)(=O)c1cccs1)Nc1ccc(C(=O)NCc2ccc(F)cc2)cc1	none
CN(C)c1ccc(/C=C/c2c([N+](=O)[O-])c(=O)n(C)c(=O)n2C)cc1	none
COc1ccc(-c2noc(-c3ccccc3C(=O)NCc3ccco3)n2)cc1OC	MCF10A rerep inconclusive, KB-V1 MDR tox 3.7µM, ELG1 DNA repair 8.2µM
O=C(CC1CCCC1)Nc1ccc(Cl)c(S(=O)(=O)N2CCOCC2)c1	MCF10A rerep inconclusive, SW480 rereplic inconclusive, ELG1 DNA repair 21µM
C=C(C)C1CC=C(C)/C(=N\NC(=S)Nc2ccc(C)cc2)C1 (centres undefined)	MCF10A rerep inconclusive, KB-V1 MDR tox 16µM, KB-3-1 tox inconclusive, SW480 rereplic inconclusive
O=S(=O)(c1ccc(Br)cc1)N1CCN(c2ccc3nnc(-c4ccccc4)n3n2)CC1	none
O=C(Nc1cccc(C(F)(F)F)c1)C1CCCN(S(=O)(=O)c2cccc3nonc23)C1 (centres undefined)	none (no result: MCF10A rerep, SW480 rereplic, ELG1 DNA repair)
Cc1cc(C(=O)Nc2cccc(O)c2)c(C)o1	ELG1 DNA repair inconclusive
COc1ccc(CN(C(=O)c2ccc3c(c2)OCCO3)C(C(=O)NC2CCCCC2)c2ccc3ncccc3c2)cc1 (centres undefined)	MCF10A rerep 13µM
CCN(Cc1ccccc1)C(=O)C1CCN(Cc2ccc(SC)cc2)CC1	none
Cc1nn(-c2ccc(F)cc2)c(Cl)c1/C=C/C(=O)OCC(=O)Nc1ccc(F)cc1F	MCF10A rerep 15µM
O=[N+]([O-])c1ccc(-c2c(O)c3ccccc3c3nc4ccccc4nc23)cc1	ELG1 DNA repair 23µM
Cc1cccc(NC(=S)NCc2cccn2C)c1	KB-3-1 tox 21µM
Cc1ccc(C(=O)c2c(C)oc3c2C(=O)C(=O)c2ccccc2-3)cc1	MCF10A rerep 18.4µM, KB-V1 MDR tox 5.17µM, KB-3-1 tox inconclusive, SW480 rereplic 13µM, ELG1 DNA repair inconclusive
NC(=O)COC(=O)c1ccccc1Nc1ccc(SC(F)F)cc1	MCF10A rerep 23.1µM
COc1ccc(OC)c(/C=C/C(=O)N2CCN(S(=O)(=O)c3ccc(C)cc3C)CC2)c1	KB-V1 MDR tox 3.7µM, KB-3-1 tox inconclusive, ELG1 DNA repair inconclusive
CCOC(=O)c1[nH]c2ccc(OC)cc2c1NC(=S)N1CCN(C(=O)OCC)CC1	none
O=C1/C(=C\c2cccc(O)c2O)SC(=S)N1Cc1ccccc1	MCF10A rerep inconclusive, KB-V1 MDR tox inconclusive, KB-3-1 tox inconclusive, SW480 rereplic 18.4µM
Cc1cc(C)c[n+](-c2nc3ccccc3nc2[N-]S(=O)(=O)c2ccc(Br)s2)c1	none
CCC(C)NC(=O)CSc1nc2ccc(N3CCOCC3)cc2c(=O)n1CCc1ccccc1 (centres undefined)	none (no result: MCF10A rerep, KB-V1 MDR tox, KB-3-1 tox, SW480 rereplic)
c1cc[n+](CCCC[n+]2ccccc2)cc1	MCF10A rerep inconclusive
N=c1c(C(=O)NCCc2ccccc2)cc2c(=O)n3ccccc3nc2n1CC1CCCO1 (centres undefined)	MCF10A rerep 18µM, SW480 rereplic 2.6µM, ELG1 DNA repair inconclusive
CCN(c1ccccc1)S(=O)(=O)c1ccc(N2CCN(c3ccc(OC)cc3)CC2)nc1	ELG1 DNA repair inconclusive
O=C(Nc1ccccc1)NC1CCCc2ccccc21 (centres undefined)	SW480 rereplic 1.16µM
CCNC(=O)CN(C1CCCCC1)S(=O)(=O)c1ccc(F)cc1	KB-V1 MDR tox 13µM
O=C(NCC(=O)N(CC1CCCO1)C1(C(=O)NC2CCCC2)CCCCC1)c1ccccc1 (centres undefined)	KB-V1 MDR tox 15µM
CC(=O)N1c2ccc(S(=O)(=O)N3CCCC(C(=O)N4CCC(C)CC4)C3)cc2CC1C (centres undefined)	KB-V1 MDR tox 21µM
N=C1C(=O)NC(=O)C1c1ccccc1 (centres undefined)	none (no result: ELG1 DNA repair)
Cc1ccc(Nc2nc(NCCO)nc3c2cnn3C)cc1Cl	SW480 rereplic inconclusive, ELG1 DNA repair inconclusive
CC1(C(=O)N2CCCCC2)CCN1C(=O)Cc1ccc(-c2ccccc2)cc1 (centres undefined)	none (no result: MCF10A rerep, SW480 rereplic, ELG1 DNA repair)
COc1cc(OC)cc(N2CC(C)(C)C2=O)c1	none
CCOc1ccc(NC(=O)CCNS(=O)(=O)c2cccc3nonc23)cc1	none
CCOc1cc(C(N)=O)cc(Br)c1OC	ELG1 DNA repair 5.17µM
CCN1C(=O)CS/C1=N\S(=O)(=O)c1ccccc1	none
Cc1ccc(NC(=O)c2ccc3c(c2)OCO3)cc1S(=O)(=O)N1CCOCC1	ELG1 DNA repair 18.3µM
CCOC(=O)c1ccc(NC(=S)N2CCSC2c2ccc(OC)cc2)cc1 (centres undefined)	KB-V1 MDR tox 18µM
Cc1ccc(NC(=O)Cc2ccc(Cl)c(Cl)c2)cc1S(=O)(=O)N(C)C	MCF10A rerep inconclusive, KB-V1 MDR tox 2.59µM, KB-3-1 tox 23.1µM, SW480 rereplic inconclusive, ELG1 DNA repair 14.6µM
Cc1nnc(SCC(=O)c2cc(C)n(-c3c(C)n(C)n(-c4ccccc4)c3=O)c2C)s1	none
